Experimental data reported in PubChem BioAssay AID1851 (National Center for Advancing Translational Sciences (NCATS), 2009).
In all, about 16,000 compounds went through this assay and about 5,100 (32%) were called active. Another 25% or so got no clear call; they are omitted. The list shows a part of the results. Values without a mark were called inactive. Calls follow the shape of the dose curve; as a rule, active = well fitted curve in the direction sought with a large enough effect; inconclusive = small, poorly fitted or top-dose-only effect, or effect the other way; inactive = no such curve, though single readings can be large or run the other way.

Molecular target: Cytochrome P450 3A4 (Homo sapiens) (UniProt P08684)
Sequence (P08684 whole entry, looked up): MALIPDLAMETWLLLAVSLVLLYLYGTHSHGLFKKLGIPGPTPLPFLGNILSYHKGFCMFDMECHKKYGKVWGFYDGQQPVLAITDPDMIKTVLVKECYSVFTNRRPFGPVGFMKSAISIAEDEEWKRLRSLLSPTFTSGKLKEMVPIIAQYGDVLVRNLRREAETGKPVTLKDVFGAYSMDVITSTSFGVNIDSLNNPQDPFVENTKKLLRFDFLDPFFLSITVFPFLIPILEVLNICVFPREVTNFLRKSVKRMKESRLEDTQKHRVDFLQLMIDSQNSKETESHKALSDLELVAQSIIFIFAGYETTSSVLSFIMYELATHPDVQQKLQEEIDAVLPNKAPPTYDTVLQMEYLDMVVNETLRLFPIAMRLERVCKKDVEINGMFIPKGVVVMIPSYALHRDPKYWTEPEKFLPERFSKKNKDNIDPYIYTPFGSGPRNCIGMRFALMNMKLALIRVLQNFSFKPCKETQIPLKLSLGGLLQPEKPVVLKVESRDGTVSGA
Test: Cytochrome panel assay with activity outcomes
Conditions: recombinant CYP, pro-luciferin dealkylation, luminescence, p450-cyp3a4; series mostly up to 57.1 µM
% is scaled to controls: 0 for no effect and ±100 for the full control effect.

| SMILES | AC50 | activity, negative = inhibition |
| --- | --- | --- |
| O=C1C[C@@H](O)[C@@H](O)[C@@H]2[C@H]3C(=O)N(c4ccc(F)cc4F)C(=O)[C@@H]3CC[C@@H]12 | – | -8.71% [at 11.4 µM] |
| C[C@H](CCC(=O)NCC(=O)O)[C@H]1CC[C@H]2[C@H]3[C@@H](C[C@@H](O)[C@]12C)[C@]1(C)CC[C@H](O)C[C@@H]1C[C@@H]3O | inactive | – |
| CCCn1nnnc1NC(=O)c1ccc(C)cc1Cl | inactive | – |
| O=C(O)C(Cc1cccs1)C(=O)O | – | -8.79% [at 11.4 µM] |
| CSc1ccc(NC(=O)Nc2cc(C)ccn2)cc1 | – | -14.7% [at 11.4 µM] |
| Cn1c(=O)[nH]c(=O)c2c1nc(CN(Cc1ccccc1)Cc1ccccc1)n2CCN1CCOCC1 | 4.47 µM (active) | – |
| CCOC(=O)N1CCN(C(=O)c2ccc(OC)c(OC)c2)CC1 | inactive | – |
| CN(C)c1ncc2nc(-c3ccc(F)cc3)c(=O)n(C[C@H]3CCCO3)c2n1 | inactive | – |
| Cc1cc(C)n2c(SCC(=O)N(C)C3CCS(=O)(=O)C3)nnc2n1 (configuration not stated) | inactive | – |
| COc1ccc(/C=C2\N=C(c3c(-c4ccccc4)noc3C)OC2=O)cc1OC | inactive | – |
| Cc1c(NC(=O)/C=C/C(=O)O)cccc1[N+](=O)[O-] | inactive | – |
| O=C(O)c1ccccc1C(=O)Nc1cc2c(cc1Br)-c1ccccc1C2=O | – | -24.8% [at 11.4 µM] |
| CSC1=N/C(=C\c2ccc(Br)o2)C(=O)S1 | – | -3.65% [at 11.4 µM] |
| CCNc1ncc2nc(-c3ccc(F)cc3)c(=O)n(-c3ccccc3)c2n1 | inactive | – |
| CCC1(O)c2ccccc2-c2ncccc21 (configuration not stated) | inactive | – |
| O=C(Nc1ccnc(-c2cccnc2)n1)c1cccc(Cl)c1Cl | 4.47 µM (active) | – |
| O=C(Nc1ccccc1N1CCOCC1)c1ccccc1[N+](=O)[O-] | inactive | – |
| Cn1c(C[C@@H](O)c2nc3ccccc3n2C)nc2ccccc21 | – | -14.4% [at 11.4 µM] |
| COc1cccc(-c2nccc(NC3CCNCC3)n2)c1 | inactive | – |
| O=C(SCc1cccc2ccccc12)c1ccc(Cl)cc1 | – | -17.6% [at 11.4 µM] |
| O=C(c1cccc(F)c1)N1CCC2(CCN(Cc3ccccc3)CC2)CC1 | inactive | – |
| COc1cccc(Nc2ncc3nc(C)c(=O)n(CCc4ccccc4)c3n2)c1 | 7.94 µM (active) | – |
| CCc1ccc(CSc2nccn2-c2ccccc2)cc1 | 14.1 µM (active) | – |
| COc1ccc(CNc2ccnc(-c3c(C)noc3C)n2)c(OC)c1 | 2.51 µM (active) | – |
| CCCN=C(N)NCCC[C@H](N)C(=O)O | inactive | – |

| SMILES | AC50 | activity, negative = inhibition |
| --- | --- | --- |
| CSc1nc(N)nc(SCC(=O)Nc2ccc(Cl)cc2)c1C#N | inactive | – |
| COc1ccccc1CN1CCCC2(CCN(C(=O)c3cnccn3)CC2)C1 | 15.8 µM (active) | – |
| O=C(NNC(=S)Nc1ccccc1)C1CC1 | inactive | – |
| COC(=O)[C@@H]1C[C@H]1[C@@H](NC(=O)Oc1ccc(F)cc1)c1ccccc1 | 12.6 µM (active) | – |
| CCOc1[nH]n(-c2ccc(Cl)cc2)c(=O)c1C=Nc1ccc(O)cc1 | inactive | – |
| Cn1c(=O)cc(OCC(=O)NCc2cccnc2)c2ccccc21 | 12.6 µM (active) | – |
| Nc1ccc(CCNc2ncnc3c2ncn3[C@@H]2O[C@@H](CO)[C@H](O)[C@@H]2O)cc1 | 25.1 µM (active) | – |
| c1csc(CNc2ccnc(-c3ccc4c(c3)OCO4)n2)c1 | 1 µM (active) | – |
| COc1cc(C)c(Br)cc1S(=O)(=O)NCc1ccccc1 | inactive | – |
| O=C(O)c1nn(-c2ccccc2)nc1-c1nn(-c2ccccc2)nc1C(=O)O | inactive | – |
| COc1ccc(O[C@H]2C=C[C@@H](c3ccccc3)O[C@H]2COC(=O)CC/C(C)=N\O[C@@H](C)c2cc(-c3c(C)cc(C)cc3C)no2)cc1 | 3.16 µM (active) | – |
| CC1(C)[C@@H]2CC[C@]1(C)[C@@H](OC(=O)/C=C\c1ccccc1)C2 | – | -9.57% [at 11.4 µM] |
| Cn1c(SCC(=O)N2CCN(S(=O)(=O)c3ccccc3)CC2)nc2ccccc21 | 12.6 µM (active) | – |
| O=C(Nc1cnn(Cc2ccc(Cl)cc2Cl)c1)c1cc(-c2cccs2)on1 | 10 µM (active) | – |
| CCC[C@@H]1C[C@@]1(CCC)C(NS(=O)(=O)c1cccc2cccnc12)c1ccc(Cl)cc1 (some centres not stated) | 0.794 µM (active) | – |
| Cc1oc(-c2ccccc2F)nc1CS(=O)(=O)CC(=O)NCCCN(C)C1CCCCC1 | 10 µM (active) | – |
| COc1ccc(Cn2nnnc2C(c2ccccc2Cl)N2CCC(C(N)=O)CC2)cc1 (configuration not stated) | 12.6 µM (active) | – |
| NC(N)=NC(=O)c1nc(Cl)c(N2CCCCCC2)nc1N | inactive | – |
| Cc1ccccc1OC/C(O)=C(\C#N)c1nc2ccccc2[nH]1 | inactive | – |
| CN(c1ccc(C(=O)NCC2CCCO2)cc1)S(=O)(=O)c1ccccc1 (configuration not stated) | inactive | – |
| CC(C)(CNC(=O)c1ccc([N+](=O)[O-])c(Cl)c1)CNC(=O)c1ccc([N+](=O)[O-])c(Cl)c1 | 8.91 µM (active) | – |
| N#C[C@H](Cc1ccc(O)cc1)c1ccc(O)cc1 | 12.6 µM (active) | – |
| CCn1c(=O)[nH]c2ccccc2c1=O | – | 5.24% [at 2.29 µM] |
| O=C(/C=C/c1cccnc1)c1ccc(NC(=O)c2cccc(Br)c2)cc1 | 2.24 µM (active) | – |
| NC(N)=NC(N)=Nc1ccc(S(N)(=O)=O)cc1 | – | -13.3% [at 11.4 µM] |

| SMILES | AC50 | activity, negative = inhibition |
| --- | --- | --- |
| CCCCCCc1c(C[C@H](N)C(=O)O)o[nH]c1=O | inactive | – |
| O=C1/C(=N\O)Cc2ccccc21 | inactive | – |
| COc1cc2c(C(=O)N3CCN(C)CC3)c(C)n(-c3ccccc3)c2cc1Br | 1.12 µM (active) | – |
| CCC(C)NC(=O)C1c2cc(OC)c(OC)cc2C(=O)N(C)C1c1cccs1 (configuration not stated) | 5.62 µM (active) | – |
| O=C(Nc1cccc(F)c1)N1CC[C@@]2(CCCN(S(=O)(=O)c3ccccc3)C2)C1 | 25.1 µM (active) | – |
| Cc1ccccc1-c1nc(CS(=O)CC(=O)NCCCN(C)c2ccccc2)c(C)o1 (configuration not stated) | 3.98 µM (active) | – |
| O=C(NCC1CCCO1)c1cc(-c2ccc(Cl)cc2Cl)on1 (configuration not stated) | inactive | – |
| COc1ccc2nc(C)cc(SCC(=O)Nc3c(C)cc(C)cc3C)c2c1 | 2.51 µM (active) | – |
| O=C(O)[C@@H]1[C@@H](C(=O)Nc2ncccn2)[C@@H]2C=C[C@@H]1O2 | – | -13% [at 11.4 µM] |
| O=C(CCCn1c(=S)[nH]c2ccc(Br)cc2c1=O)N1CCN(c2ccccn2)CC1 | 1.26 µM (active) | – |
| Cc1c2c(nc3ccccc13)-c1cccc(=O)n1C2 | 12.6 µM (active) | – |
| CCCCC1(C)NC(=O)c2c(C)sc(C(=O)OCC)c2N1 (configuration not stated) | 17.8 µM (active) | – |
| N#Cc1cccc(C(c2nnnn2C2CCCC2)N2CCCCCC2)c1 (configuration not stated) | 5.01 µM (active) | – |
| O=C(Nc1nnc(CCS(=O)(=O)c2ccc(Br)cc2)s1)c1ccc([N+](=O)[O-])cc1 | – | -8.9% [at 2.29 µM] |
| Cc1cc(C(=O)C(=O)NC(C)C)c(C)n1-c1ccc([N+](=O)[O-])cc1 | inactive | – |
| COc1ccc2[nH]c(=O)c(NC(N)=S)nc2c1 | inactive | – |
| CNc1nc(-c2ccccc2Cl)nc2ccccc12 | 25.1 µM (active) | – |
| COc1ccc(NC(=O)N(C2CCCCC2)C(C)c2cccnc2)c(OC)c1 (configuration not stated) | 10 µM (active) | – |
| COc1cccc([C@@H]2Oc3ccc(OC)cc3/C(=N/OC[C@@H](O)COCc3ccco3)[C@@H]2O)c1 | 3.16 µM (active) | – |
| NCC(=O)Nc1ccc(Cl)cc1C(=O)c1ccc[nH]1 | – | -21.6% [at 11.4 µM] |
| Cc1ccc(OCCCn2c(=O)sc3ccccc32)cc1 | 17.8 µM (active) | – |
| c1ccc2cc(-c3csnn3)ccc2c1 | inactive | – |
| CC(=O)Nc1nc(NC(C)=O)c2[nH]c(CO)nc2n1 | – | -3.45% [at 11.4 µM] |
| CCNc1nnc(-c2ccncc2)s1 | – | -14.1% [at 11.4 µM] |
| Cc1ccc(NC(=O)CCC(=O)c2ccc(F)cc2)cc1Cl | 12.6 µM (active) | – |

| SMILES | AC50 | activity, negative = inhibition |
| --- | --- | --- |
| Cc1noc(C)c1-c1ccc2ncnc(NCc3cccs3)c2c1 | 10 µM (active) | – |
| O=C(NC(=S)Nc1ccc(Br)cn1)c1cncc(Br)c1 | – | -24.4% [at 2.29 µM] |
| C[C@@H](C(=O)NCc1ccc(S(C)(=O)=O)cc1)[C@H]1C[C@]1(C)[C@H](NC(=O)OCc1ccccc1)c1ccccc1 | 3.16 µM (active) | – |
| COC(=O)c1ccc(C2C(Oc3ccccc3)C(=O)N2CCc2ccc(OC)c(OC)c2)cc1 (configuration not stated) | 2.82 µM (active) | – |
| C/C(=N\OC(=O)c1cccc(C)c1)c1sc(-c2ccccc2)nc1C | inactive | – |
| CC(C(=O)NC1CCCC1)N(C(=O)c1snc(C(N)=O)c1N)c1ccc2c(c1)OCCO2 (configuration not stated) | 3.55 µM (active) | – |
| COc1ccc(CCN=CC2=C(O)CC(C)(C)CC2=O)cc1 | 14.1 µM (active) | – |
| O=S(=O)(Nc1nc(-c2sccc2Cl)cs1)c1cc(Cl)ccc1Cl | 7.94 µM (active) | – |
| CCN(CCO)Cc1csc2cccc(Br)c12 | inactive | – |
| CC(=O)Nc1ccc(NC(=O)c2ccccc2CC[N+](=O)[O-])cc1 | 1.78 µM (active) | – |
| Cn1c(=O)n(-c2cccc(Cl)c2)c(=O)c2c3c(sc21)COC(C)(C)C3 | – | -4.67% [at 2.29 µM] |
| O=c1cnc2cnc(Oc3cccc(Cl)c3)nc2n1C1CC1 | inactive | – |
| CCN1CCc2c(sc(N)c2C(N)=O)C1 | inactive | – |
| Cc1cccc(NC(=O)N(Cc2nc3ccccc3c(=O)[nH]2)C2CCCC2)c1 | 15.8 µM (active) | – |
| O=C(c1ccncc1)N1CCC2(CC1)CCN(c1ncccn1)CC2 | inactive | – |
| NS(=O)(=O)c1ccc(N=C2C(=O)Nc3ccccc32)cc1 | – | -12.5% [at 11.4 µM] |
| COn1c(SCc2cccc(Cl)c2)nc2ccccc2c1=O | inactive | – |
| NC1(C(=O)O)C[C@H](C(=O)O)[C@H](C(=O)O)C1 (some centres not stated) | inactive | – |
| C[C@]12CC3CC(N)(C1)C[C@@](C)(C3)C2 | inactive | – |
| COCC(=O)Nc1ccc(-c2cn3cccnc3n2)cc1 | inactive | – |
| COc1cc(C2C(C#N)=C(N)N(Nc3ccccc3)C3=C2C(=O)CC(C)(C)C3)ccc1OCc1ccccc1 (configuration not stated) | 2.82 µM (active) | – |
| Cc1cccc(CSc2cccc3cccnc23)c1 | inactive | – |
